Source: the supplement of paper PMC10849652
The full data set covers some 7,900 targets. This sample favours those with a hit. About 0.6% of all pairs of compound and target were hits. Values without a mark were called inactive.

Assays:
Assay in all cases: log2 fold change, soluble protein after heating vs DMSO (PISA); higher = thermal stabilisation; K562 cells, 10 uM, 30 min; active = over 0.2 and 3.5 SD of the protein, either way, in both replicates (recomputed)
IRAK-1-4 Inhibitor I = compound: C1COCCN1CCN2C3=CC=CC=C3N=C2NC(=O)C4=CC(=CC=C4)[N+](=O)[O-] [IRAK-1-4 Inhibitor I]
Summary of the method: (§1)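 For each measurement, 10 μM compound was applied for 30 min to K562 cells at 2×10^6 cells/mL. Aliquots were heated for 3 min across 48°C-58°C, pooled, and extracted in PBS with 0.5% NP-40 at 4°C; the supernatant after 21,000xg for 90 min was soluble protein. This was quantified by TMTpro 16plex LC-MS/MS with channel sums equalised, and thermal stability was reported relative to control samples from duplicates, on a log2 fold-change scale.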

ibrutinib = compound: C=CC(=O)N1CCC[C@@H](n2nc(-c3ccc(Oc4ccccc4)cc3)c3c(N)ncnc32)C1 [ibrutinib]
Summary of the method: as §1

[1] = compound: CC(=O)c1cnc2ccc(-c3cc(Cl)c(O)c(Cl)c3)nc2c1N[C@H]1CC[C@H](CN(C)C)CC1
Summary of the method: as §1

ralimetinib = compound: CC(C)(C)Cn1c(N)nc2ccc(-c3[nH]c(C(C)(C)C)nc3-c3ccc(F)cc3)nc21 [ralimetinib]
Summary of the method: as §1

[2] = compound: CC(C)(O)CC(=O)NCCn1ccc2ncnc(Nc3ccc(Oc4cccc(C(F)(F)F)c4)c(Cl)c3)c21
Summary of the method: as §1

[3] = compound: CC(C)C1=C2N=C(C=C(N2N=C1)NCC3=CC=CC=C3)NCCCCCCN
Summary of the method: as §1

[4] = compound: CC(C)C[C@@H](C=O)NC(=O)[C@H](CC(C)C)NC(=O)[C@H](CC(C)C)NC(=O)OCc1ccccc1
Summary of the method: as §1

pinometostat = compound: CC(C)N(C[C@H]1O[C@@H](n2cnc3c(N)ncnc32)[C@H](O)[C@@H]1O)[C@H]1C[C@@H](CCc2nc3cc(C(C)(C)C)ccc3[nH]2)C1 [pinometostat]
Summary of the method: as §1

[5] = compound: CC1=C(C(CC(=O)N1)C2=CC=C(C=C2)C(F)(F)F)C(=O)NC3=C(C=C4C(=C3)C=NN4)F
Summary of the method: as §1

[6] = compound: CC1=C(C2=C(C=C1)C(=O)C3=CC=CC=C3N2CCCN)C
Summary of the method: as §1

UniProt Q9Y673, sequence (Q9Y673 whole entry, looked up): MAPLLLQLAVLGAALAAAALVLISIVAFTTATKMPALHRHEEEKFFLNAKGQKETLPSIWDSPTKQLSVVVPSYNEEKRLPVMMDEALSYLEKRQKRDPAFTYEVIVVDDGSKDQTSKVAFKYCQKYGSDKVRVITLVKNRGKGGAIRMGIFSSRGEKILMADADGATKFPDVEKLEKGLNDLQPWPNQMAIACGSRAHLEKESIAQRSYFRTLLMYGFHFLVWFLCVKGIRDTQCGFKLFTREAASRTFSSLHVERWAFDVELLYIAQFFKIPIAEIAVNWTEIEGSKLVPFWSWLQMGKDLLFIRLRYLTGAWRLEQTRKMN
UniProt P11117, sequence (P11117 whole entry, looked up): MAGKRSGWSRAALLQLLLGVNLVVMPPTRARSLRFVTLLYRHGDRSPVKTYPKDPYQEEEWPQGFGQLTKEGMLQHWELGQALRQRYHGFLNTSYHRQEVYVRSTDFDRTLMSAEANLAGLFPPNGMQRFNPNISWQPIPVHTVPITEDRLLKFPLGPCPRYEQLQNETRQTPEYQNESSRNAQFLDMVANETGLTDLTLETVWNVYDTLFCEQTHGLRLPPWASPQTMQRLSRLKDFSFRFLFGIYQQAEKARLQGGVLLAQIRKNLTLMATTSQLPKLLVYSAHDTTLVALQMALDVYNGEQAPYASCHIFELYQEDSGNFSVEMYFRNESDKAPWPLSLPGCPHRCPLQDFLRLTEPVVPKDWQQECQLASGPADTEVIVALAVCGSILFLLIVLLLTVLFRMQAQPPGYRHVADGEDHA
UniProt Q13895, sequence (Q13895 whole entry, looked up): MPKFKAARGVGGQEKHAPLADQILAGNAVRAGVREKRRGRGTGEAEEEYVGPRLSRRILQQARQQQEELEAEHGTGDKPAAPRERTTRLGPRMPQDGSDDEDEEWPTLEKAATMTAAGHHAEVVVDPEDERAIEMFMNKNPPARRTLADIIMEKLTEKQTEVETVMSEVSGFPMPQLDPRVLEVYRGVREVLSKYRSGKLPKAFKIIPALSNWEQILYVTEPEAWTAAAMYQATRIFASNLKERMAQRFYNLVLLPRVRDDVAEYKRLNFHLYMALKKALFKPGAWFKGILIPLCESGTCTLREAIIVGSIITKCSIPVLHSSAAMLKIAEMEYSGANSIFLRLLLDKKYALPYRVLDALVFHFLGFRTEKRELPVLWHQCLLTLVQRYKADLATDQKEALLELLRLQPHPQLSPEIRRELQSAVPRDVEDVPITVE
UniProt Q9Y4P1, sequence (Q9Y4P1 whole entry, looked up): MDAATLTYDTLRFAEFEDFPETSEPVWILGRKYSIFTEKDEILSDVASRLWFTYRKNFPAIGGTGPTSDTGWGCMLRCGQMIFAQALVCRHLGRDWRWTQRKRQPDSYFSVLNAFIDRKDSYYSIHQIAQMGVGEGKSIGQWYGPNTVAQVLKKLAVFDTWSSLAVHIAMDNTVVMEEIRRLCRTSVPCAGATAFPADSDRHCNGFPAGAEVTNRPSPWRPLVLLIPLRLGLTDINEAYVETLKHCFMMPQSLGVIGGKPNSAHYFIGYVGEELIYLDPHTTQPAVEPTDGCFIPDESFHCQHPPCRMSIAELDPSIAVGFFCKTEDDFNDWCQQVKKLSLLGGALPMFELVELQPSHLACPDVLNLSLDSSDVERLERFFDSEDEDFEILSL
UniProt Q8N6T3, sequence (Q8N6T3 whole entry, looked up): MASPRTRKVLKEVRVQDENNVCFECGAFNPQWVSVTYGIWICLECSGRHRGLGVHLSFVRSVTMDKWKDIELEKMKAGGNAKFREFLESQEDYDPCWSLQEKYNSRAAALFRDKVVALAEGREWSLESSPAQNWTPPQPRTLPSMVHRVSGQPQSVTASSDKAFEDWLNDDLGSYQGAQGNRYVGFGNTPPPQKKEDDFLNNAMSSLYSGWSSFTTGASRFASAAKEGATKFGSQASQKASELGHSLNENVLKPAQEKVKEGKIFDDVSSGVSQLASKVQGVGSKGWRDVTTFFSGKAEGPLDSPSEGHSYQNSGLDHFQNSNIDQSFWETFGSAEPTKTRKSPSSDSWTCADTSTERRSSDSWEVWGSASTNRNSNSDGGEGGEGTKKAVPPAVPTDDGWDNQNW
UniProt P54709, sequence (P54709 whole entry, looked up): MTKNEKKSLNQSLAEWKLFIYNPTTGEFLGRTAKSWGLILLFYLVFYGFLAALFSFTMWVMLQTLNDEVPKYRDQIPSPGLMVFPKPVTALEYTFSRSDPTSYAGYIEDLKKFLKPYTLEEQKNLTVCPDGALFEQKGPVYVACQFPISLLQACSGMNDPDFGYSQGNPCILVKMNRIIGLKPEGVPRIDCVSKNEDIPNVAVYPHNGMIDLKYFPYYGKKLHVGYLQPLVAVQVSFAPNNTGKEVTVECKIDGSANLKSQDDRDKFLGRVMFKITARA
UniProt Q96P47, sequence (Q96P47 whole entry, looked up): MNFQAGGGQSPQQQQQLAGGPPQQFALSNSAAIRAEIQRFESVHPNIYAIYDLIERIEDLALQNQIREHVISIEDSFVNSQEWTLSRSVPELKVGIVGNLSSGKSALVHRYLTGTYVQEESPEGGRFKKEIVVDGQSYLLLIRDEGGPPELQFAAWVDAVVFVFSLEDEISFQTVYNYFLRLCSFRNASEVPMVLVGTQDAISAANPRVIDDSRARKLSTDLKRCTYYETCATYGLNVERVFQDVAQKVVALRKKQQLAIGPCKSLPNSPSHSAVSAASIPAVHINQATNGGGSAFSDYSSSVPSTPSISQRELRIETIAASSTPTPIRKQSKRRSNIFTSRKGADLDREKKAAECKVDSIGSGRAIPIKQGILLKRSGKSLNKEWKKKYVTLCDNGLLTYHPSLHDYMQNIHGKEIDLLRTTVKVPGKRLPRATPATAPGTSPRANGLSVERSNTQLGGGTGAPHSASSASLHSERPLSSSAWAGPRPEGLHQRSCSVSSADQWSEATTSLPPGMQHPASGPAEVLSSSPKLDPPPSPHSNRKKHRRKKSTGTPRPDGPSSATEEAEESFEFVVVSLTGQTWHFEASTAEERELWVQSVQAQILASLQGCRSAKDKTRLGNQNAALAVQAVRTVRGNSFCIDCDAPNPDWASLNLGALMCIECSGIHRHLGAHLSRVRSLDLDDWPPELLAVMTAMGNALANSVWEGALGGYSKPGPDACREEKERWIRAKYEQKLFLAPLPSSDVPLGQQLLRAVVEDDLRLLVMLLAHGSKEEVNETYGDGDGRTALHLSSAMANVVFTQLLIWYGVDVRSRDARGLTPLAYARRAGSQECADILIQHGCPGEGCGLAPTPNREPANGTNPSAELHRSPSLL
UniProt Q9NWX5, sequence (Q9NWX5 whole entry, looked up): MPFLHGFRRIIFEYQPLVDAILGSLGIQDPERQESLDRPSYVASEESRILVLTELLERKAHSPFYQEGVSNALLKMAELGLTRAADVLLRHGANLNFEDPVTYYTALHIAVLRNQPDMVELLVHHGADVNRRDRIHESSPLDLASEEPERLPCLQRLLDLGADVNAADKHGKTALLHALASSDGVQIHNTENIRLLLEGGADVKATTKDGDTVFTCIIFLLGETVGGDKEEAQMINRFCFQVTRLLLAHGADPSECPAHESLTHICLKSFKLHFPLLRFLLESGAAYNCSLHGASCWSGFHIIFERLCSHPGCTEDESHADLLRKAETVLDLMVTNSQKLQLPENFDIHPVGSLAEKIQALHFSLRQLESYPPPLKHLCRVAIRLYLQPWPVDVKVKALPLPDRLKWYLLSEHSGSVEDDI
UniProt Q9UHQ4, sequence (Q9UHQ4 whole entry, looked up): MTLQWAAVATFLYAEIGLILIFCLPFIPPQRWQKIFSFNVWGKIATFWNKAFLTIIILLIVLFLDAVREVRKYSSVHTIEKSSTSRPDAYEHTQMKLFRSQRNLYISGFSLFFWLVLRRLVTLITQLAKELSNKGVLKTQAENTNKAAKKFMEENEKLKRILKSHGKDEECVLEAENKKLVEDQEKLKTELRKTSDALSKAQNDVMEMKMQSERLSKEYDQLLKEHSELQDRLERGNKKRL
UniProt Q9H8Y5, sequence (Q9H8Y5 whole entry, looked up): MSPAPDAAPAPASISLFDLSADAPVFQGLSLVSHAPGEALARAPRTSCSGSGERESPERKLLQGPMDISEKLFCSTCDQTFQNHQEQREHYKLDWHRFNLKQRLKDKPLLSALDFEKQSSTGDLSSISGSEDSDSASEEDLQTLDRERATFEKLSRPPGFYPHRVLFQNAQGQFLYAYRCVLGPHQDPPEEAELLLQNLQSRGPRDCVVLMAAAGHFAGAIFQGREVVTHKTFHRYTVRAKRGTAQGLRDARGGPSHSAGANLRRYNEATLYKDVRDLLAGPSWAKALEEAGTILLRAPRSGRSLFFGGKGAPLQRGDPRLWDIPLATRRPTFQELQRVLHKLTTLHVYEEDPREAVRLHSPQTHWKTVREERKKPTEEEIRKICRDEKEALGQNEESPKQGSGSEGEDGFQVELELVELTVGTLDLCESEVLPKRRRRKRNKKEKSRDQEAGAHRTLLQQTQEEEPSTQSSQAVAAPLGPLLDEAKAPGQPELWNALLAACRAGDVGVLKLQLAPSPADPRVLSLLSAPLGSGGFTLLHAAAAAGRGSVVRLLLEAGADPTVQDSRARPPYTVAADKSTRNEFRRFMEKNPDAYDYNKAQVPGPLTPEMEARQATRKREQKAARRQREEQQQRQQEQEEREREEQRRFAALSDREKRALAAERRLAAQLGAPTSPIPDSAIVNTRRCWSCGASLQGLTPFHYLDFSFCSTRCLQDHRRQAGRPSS
UniProt Q9Y2Y0, sequence (Q9Y2Y0 whole entry, looked up): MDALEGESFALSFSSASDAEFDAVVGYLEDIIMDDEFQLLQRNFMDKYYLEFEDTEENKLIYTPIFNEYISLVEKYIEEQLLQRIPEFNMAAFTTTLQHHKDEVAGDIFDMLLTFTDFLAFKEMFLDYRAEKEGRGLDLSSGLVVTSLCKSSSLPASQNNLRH
UniProt Q92934, sequence (Q92934 whole entry, looked up): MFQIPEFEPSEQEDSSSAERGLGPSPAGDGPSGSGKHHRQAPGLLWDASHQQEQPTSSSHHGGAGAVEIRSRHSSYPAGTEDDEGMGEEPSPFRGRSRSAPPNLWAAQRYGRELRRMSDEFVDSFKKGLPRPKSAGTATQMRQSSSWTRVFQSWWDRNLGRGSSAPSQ

Row | Target | log2 fold change (IRAK-1-4 Inhibitor I) | log2 fold change (ibrutinib) | log2 fold change [1] | log2 fold change (ralimetinib) | log2 fold change [2] | log2 fold change [3] | log2 fold change [4] | log2 fold change (pinometostat) | log2 fold change [5] | log2 fold change [6]
1 | ATOX1 (UniProt O00244) | 0.018 | 0.01 | 0.154 | 0.23 | -0.005 | 0.109 | -0.198 | -0.153 | -0.004 | 0.099
2 | ALG5 (UniProt Q9Y673) | 0.026 | -0.043 | -0.281 (active) | 0.009 | -0.009 | -0.004 | 0 | -0.002 | -0.057 | 0.07
3 | BCLAF1 (UniProt Q9NYF8) | -0.265 | 0.016 | -0.503 (active) | 0.124 | 0.094 | -0.353 | -0.027 | -0.039 | 0.021 | -0.076
4 | AMFR (UniProt Q9UKV5) | -0.083 | -0.039 | 0.07 | 0.117 | -0.034 | -0.375 (active) | 0.12 | 0.077 | -0.011 | 0.019
5 | APOBEC3G (UniProt Q9HC16) | -0.064 | 0.103 | -0.111 | 0.128 | 0.075 | 0.046 | 0.077 | 0.11 | -0.09 | -0.492 (active)
6 | ARL3 (UniProt P36405) | 0.049 | -0.01 | -0.033 | -0.042 | -0.034 | 0.065 | -0.057 | -0.029 | 0.002 | 0.017
7 | ARFIP1 (UniProt P53367) | -0.034 | -0.117 | -0.075 | -0.104 | -0.031 | -0.011 | -0.029 | 0.006 | 0.014 | 0.164
8 | BYSL (UniProt Q13895) | -0.115 | -0.054 | 0.043 | 0.051 | -0.11 | -0.109 | 0.092 | 0.118 | -0.007 | -0.495 (active)
9 | ATG4B isoform 2 (UniProt Q9Y4P1) | 0.127 | -0.038 | -0.102 | 0.134 | -0.194 | -0.299 | -0.137 | -0.013 | -0.031 | 0.114
10 | ALG11 (UniProt Q2TAA5) | 0.003 | 0.09 | 0.053 | -0.014 | -0.112 | 0.037 | -0.064 | 0.032 | 0.002 | 0.23 (active)
11 | ACP2 (UniProt P11117) | 0.047 | 0.033 | -0.012 | -0.012 | -0.03 | -0.205 | -0.026 | 0.027 | 0.02 | -0.006
12 | ATP13A2 (UniProt Q9NQ11) | 0.04 | 0.074 | 0.007 | -0.033 | -0.03 | -0.511 (active) | 0.011 | 0.063 | 0.044 | 0.181
13 | ASB6 (UniProt Q9NWX5) | 0.106 | -0.108 | 0.039 | 0.343 | -0.274 | -0.055 | 0.069 | -0.031 | 0.059 | –
14 | ARL2BP (UniProt Q9Y2Y0) | -0.053 | -0.009 | 0.03 | 0.01 | -0.127 | -0.269 | -0.011 | -0.037 | -0.002 | -0.028
15 | AFDN isoform 5 (UniProt P55196) | -0.018 | -0.012 | -0.19 | -0.002 | -0.125 | -0.082 | 0.01 | 0.004 | 0.007 | 0.049
16 | AKR1C3 (UniProt P42330) | 0.072 | -0.108 | 0.015 | 0.085 | 0.265 | 0.025 | -0.149 | -0.069 | -0.064 | -0.049
17 | BCAP29 isoform 2 (UniProt Q9UHQ4) | 0.051 | -0.014 | 0.011 | -0.094 | 0.111 | -0.106 | 0.007 | -0.012 | 0.026 | 0.052
18 | BAD (UniProt Q92934) | 0.057 | 0.024 | -0.061 | -0.054 | 0.077 | -0.04 | -0.041 | 0.012 | 0.065 | –
19 | ATP6V1H (UniProt Q9UI12) | -0.011 | -0.033 | -0.065 | 0.007 | -0.014 | -0.241 (active) | 0.043 | -0.002 | -0.006 | 0.028
20 | BCCIP isoform 2 (UniProt Q9P287) | 0.013 | -0.025 | 0.008 | -0.048 | 0.012 | 0.008 | -0.012 | 0.029 | -0.012 | 0.077
21 | ATP13A3 (UniProt Q9H7F0) | 0.043 | -0.005 | 0.004 | -0.032 | -0.136 | -0.199 | 0.073 | -0.007 | 0.042 | -0.035
22 | B4GALNT1 (UniProt Q00973) | 0.01 | -0.159 | -0.188 | -0.129 | 0.017 | 0.038 | 0.052 | -0.101 | -0.119 | 0.057
23 | ARL6IP4 (UniProt Q66PJ3) | 0.049 | 0.026 | 0.018 | 0.01 | 0 | 0.075 | 0.021 | -0.03 | 0.064 | 0.049
24 | ATP1B3 (UniProt P54709) | 0.025 | 0.043 | -0.03 | -0.036 | 0.01 | 0.154 | -0.008 | -0.056 | -0.012 | -0.032
25 | ALDH2 (UniProt P05091) | 0.005 | 0.002 | -0.005 | -0.086 | -0.037 | 0.018 | -0.032 | -0.034 | -0.046 | 0.063
26 | ABHD11 (UniProt Q8NFV4) | -0.031 | 0.031 | -0.007 | -0.123 | -0.006 | -0.043 | 0.068 | -0.027 | -0.016 | 0.026
27 | AGAP3 isoform 4 (UniProt Q96P47) | -0.024 | -0.018 | -0.223 | 0.25 | 0.009 | -0.182 | -0.044 | 0.245 | -0.107 | -0.043
28 | ARFGAP1 (UniProt Q8N6T3) | -0.008 | 0.005 | -0.013 | 0.07 | -0.012 | -0.11 | -0.017 | -0.027 | 0.02 | 0.002
29 | ACSM3 (UniProt Q53FZ2) | 0 | -0.021 | -0.11 | -0.003 | -0.397 (active) | -0.155 | -0.086 | 0.046 | -0.001 | 0.041
30 | ANKZF1 (UniProt Q9H8Y5) | -0.052 | 0.031 | -0.19 | 0.189 | 0 | -0.065 | 0.192 | 0.136 | 0.034 | -0.069
